Results reported in the supplement of paper PMC11482750.
± gives the standard deviation of the averaged measurements.

Compound: CCCCN=C=S [butyl isothiocyanate]
Test: control-subtracted net OSN firing rate; higher = stronger neuronal activation
Settings: odorant dilution (vol/vol): 1/100
In short: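 Values are replicate means from single sensillum recordings of palp or antennal olfactory sensory neurons. Recordings used 1–5-day-old fed female flies, either Scaptomyza species or D. melanogaster wild-type, mutant or at1 empty-neuron lines carrying Or42a homologs, stimulated with 1 s pulses of odorant (1:100 vol/vol in mineral oil or dimethyl sulfoxide, 20 μl on filter paper) into 16 ml/min filtered air. Spikes in a 0.5 s window beginning 0.2 s after onset were background-subtracted, doubled and corrected for solvent.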

Question: How did the “control-subtracted net OSN firing rate” value turn out when S. pallida pb3a-like was run?
Answer: -3 ± 7.5 spikes/s
